Test systems include HCT-15 colon; HT29 colon; SNB-75 CNS; SNB-19 CNS; U251 CNS; PC-3 prostate; SK-MEL-5 melanoma; UACC-62 melanoma; LOX IMVI melanoma; SK-MEL-28 melanoma.
Common to all, as to experiment: NCI-60 one-dose screen, 48 h (100 = growth as untreated, 0 = no growth, -100 = all killed)
Details in all cases: 10 µM

About 83,000 compounds went through this panel and 20% of them were active in at least one assay; those are over-represented in the sample as a whole.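 The test compound was applied at a single concentration to cells in 96-well plates for 48 hours, and percent growth was recorded.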 Unmarked numbers belong to inactive results. Calls of active or inactive are those of the source. How the source made its calls: active means growth percent below 10; inactive means the rest.

As to `CN(C)CCCN(Cc1ccccc1O)C(=S)Nc1ccc(Cl)cc1`, the growth with HCT-15 colon was 93%; in the experiment with HT29 colon it was 106%; with SNB-75 CNS, 79.5%; in the experiment on SNB-19 CNS it was 94.7%; with U251 CNS it was 101%; with PC-3 prostate it was 93.8%. Besides, the growth is 91.3% in the experiment on SK-MEL-5 melanoma, 108% in the experiment with UACC-62 melanoma, 98.4% in the experiment with LOX IMVI melanoma and 109% in the experiment on SK-MEL-28 melanoma.

For `O=C(/C=C/c1ccc(Cl)cc1)c1ccc(Br)cc1`, the growth in the experiment with HCT-15 colon is 90.4%; with HT29 colon it was 73.7%; in the experiment on SNB-75 CNS, 101%; in the experiment with SNB-19 CNS, 99%; with U251 CNS, 89.4%; with PC-3 prostate it was 97.4%. The growth was 105% in the experiment with SK-MEL-5 melanoma, 92.6% with UACC-62 melanoma, 83.4% in the experiment on LOX IMVI melanoma and 96.5% in the experiment on SK-MEL-28 melanoma.

For the compound `Cc1cc(C(C)(C)CC(C)(C)C)ccc1OCCOCC[N+](C)(C)Cc1ccccc1`, the growth with HCT-15 colon is 94.6%; in the experiment on HT29 colon, -81.2% (active); in the experiment on SNB-75 CNS, -63.4% (active); in the experiment with SNB-19 CNS, -80.8% (active); with U251 CNS it was -86.2% (active); with PC-3 prostate, -19.4% (active). Further, the growth was -95.8% (active) in the experiment with SK-MEL-5 melanoma, -91.9% (active) in the experiment with UACC-62 melanoma, -92.9% (active) in the experiment on LOX IMVI melanoma and -92% (active) with SK-MEL-28 melanoma.

With `COc1ccc(COC(=O)CC(C)C)cc1`, the growth in the experiment with HCT-15 colon was 105%; in the experiment with HT29 colon it was 96.1%; in the experiment on SNB-75 CNS, 91.9%; with SNB-19 CNS it was 103%; with U251 CNS it was 92.7%; with PC-3 prostate it was 94.4%. Besides, the growth with SK-MEL-5 melanoma was 93.4%; in the experiment with UACC-62 melanoma, 99.3%; in the experiment on LOX IMVI melanoma, 97.1%; with SK-MEL-28 melanoma it was 110%.

Regarding `Nc1nc2c(ncn2C2OC3COP(=O)(O)OC4C(COP(=O)(O)OC2C3O)OC(n2cnc3c(N)ncnc32)C4O)c(=O)[nH]1` (stereo not given), the growth is 106% in the experiment with HCT-15 colon; 97.4% in the experiment with HT29 colon; 104% in the experiment on SNB-75 CNS; 93.5% in the experiment on SNB-19 CNS; 110% in the experiment on U251 CNS; 108% in the experiment with PC-3 prostate. Besides, the growth in the experiment on SK-MEL-5 melanoma was 106%; with UACC-62 melanoma, 103%; with LOX IMVI melanoma, 90.2%; in the experiment with SK-MEL-28 melanoma it was 113%.

With `O=C(O)c1ccccc1C(=O)c1cccc2c(F)cccc12`, the growth in the experiment with HCT-15 colon is 104%; in the experiment with HT29 colon it was 115%; with SNB-75 CNS it was 86.2%; with SNB-19 CNS, 98.3%; in the experiment on U251 CNS it was 98.7%; in the experiment with PC-3 prostate, 92.5%. Moreover, the growth in the experiment on SK-MEL-5 melanoma is 108%; with UACC-62 melanoma, 97.7%; in the experiment with LOX IMVI melanoma it was 92.8%; with SK-MEL-28 melanoma it was 111%.

As for `Cc1noc(C)c1-c1ccc2nc(NC(=O)[C@H]3CCN(C#N)C3)cn2c1`, the growth with HCT-15 colon is 84.4%; in the experiment with HT29 colon it was 78.1%; with SNB-75 CNS, 67.7%; with SNB-19 CNS, 108%; in the experiment on U251 CNS it was 93.7%; with PC-3 prostate, 91.7%. The growth in the experiment on SK-MEL-5 melanoma was 86.6%; with UACC-62 melanoma, 77.7%; with LOX IMVI melanoma it was 77.7%; in the experiment with SK-MEL-28 melanoma, 104%.

As for `CC(=O)CS(C)(=O)=O`, the growth with HCT-15 colon is 110%; with HT29 colon, 107%; with SNB-75 CNS, 96.9%; in the experiment on SNB-19 CNS, 102%; with U251 CNS it was 102%; in the experiment with PC-3 prostate, 103%. Besides, the growth was 98% with SK-MEL-5 melanoma, 108% with UACC-62 melanoma, 101% in the experiment on LOX IMVI melanoma and 113% in the experiment on SK-MEL-28 melanoma.

Regarding `CCOC(=O)c1sc(NC(=O)c2cc(OC)c(OC)c(OC)c2)nc1C`, the growth was 96.9% with HCT-15 colon; 99.8% with HT29 colon; 98.5% in the experiment on SNB-75 CNS; 118% in the experiment on SNB-19 CNS; 106% with U251 CNS; 65.1% with PC-3 prostate. Also, the growth was 95.6% in the experiment on SK-MEL-5 melanoma, 88.5% in the experiment with UACC-62 melanoma, 97.3% with LOX IMVI melanoma and 101% in the experiment with SK-MEL-28 melanoma.

As to `CNCCCNCCCN1C(=O)c2ccc3c4c(ccc(c24)C1=O)C(=O)N(CCCNCc1ccccc1OC)C3=O`, the growth is 28% with HCT-15 colon; -23.4% (active) with HT29 colon; 15.9% in the experiment on SNB-75 CNS; 36.6% with SNB-19 CNS; 6.5% (active) in the experiment on U251 CNS; 1.85% (active) with PC-3 prostate. Besides, the growth was -94.2% (active) with SK-MEL-5 melanoma, -42.2% (active) in the experiment on UACC-62 melanoma, -58.3% (active) in the experiment with LOX IMVI melanoma and -48.2% (active) in the experiment on SK-MEL-28 melanoma.

Regarding `Cc1ccccc1[P+](Cc1ccccc1)(c1ccccc1)c1ccccc1`, the growth in the experiment with HCT-15 colon is 90.1%; in the experiment with HT29 colon it was 7.47% (active); with SNB-75 CNS it was 6.56% (active); in the experiment with SNB-19 CNS, 24.7%; in the experiment with U251 CNS, 12.1%; in the experiment on PC-3 prostate it was 9.34% (active). Moreover, the growth was -14% (active) in the experiment with SK-MEL-5 melanoma, 0.358% (active) in the experiment on UACC-62 melanoma, 22.4% in the experiment on LOX IMVI melanoma and 27.3% with SK-MEL-28 melanoma.

In the case of `COc1ccc(C2C=C(c3ccc(Cl)c(Cl)c3)N=C3SC(C)=CN32)cc1OC` (stereo not given), the growth in the experiment with HCT-15 colon is 80.7%; with HT29 colon, 62.9%; in the experiment with SNB-75 CNS, 83.4%; in the experiment on SNB-19 CNS it was 79.4%; with U251 CNS, 69.2%; in the experiment on PC-3 prostate it was 35.6%. Moreover, the growth is 85.1% in the experiment on SK-MEL-5 melanoma, 82.9% in the experiment with UACC-62 melanoma, 56.2% in the experiment on LOX IMVI melanoma and 62.4% in the experiment on SK-MEL-28 melanoma.

Take `COc1ccc(C2=NNC(c3sc(Cl)nc3Cl)C2)cc1` (stereo not given): the growth in the experiment with HCT-15 colon was 34.2%; in the experiment with HT29 colon, 85.9%; with SNB-75 CNS it was 101%; in the experiment with SNB-19 CNS, 95.6%; in the experiment on U251 CNS, 93.7%; in the experiment on PC-3 prostate, 89.6%. Further, the growth in the experiment with SK-MEL-5 melanoma is 54.6%; with UACC-62 melanoma it was 96%; with LOX IMVI melanoma, 9.86% (active); in the experiment on SK-MEL-28 melanoma it was 98.9%.

`O=C(O)CCCN1C(=O)NC2(C1=O)c1ccccc1-c1ccccc12`: the growth with HCT-15 colon was 102%; in the experiment on HT29 colon it was 93.3%; with SNB-75 CNS, 88.9%; in the experiment on SNB-19 CNS, 104%; in the experiment with U251 CNS, 94.7%; in the experiment on PC-3 prostate, 94.4%. Also, the growth with SK-MEL-5 melanoma was 96%; in the experiment with UACC-62 melanoma, 99.3%; in the experiment on LOX IMVI melanoma, 94.8%; with SK-MEL-28 melanoma, 107%.

These data come from PubChem BioAssay (NCI).
